Source: PubChem BioAssay AID1159580 (chemical genetic matrix, 2015)
Screen size: about 5,500 compounds; about 2,000 (36%) were called active. Inconclusive results (about 18%) are left out. Rule as the data show it: active = normalized growth mostly below about 0.91 (no sharp cut-off); inconclusive = no clear call, values can overlap the other calls; inactive = mostly above about 0.92. The list shows a part of the results.

Experiment: chemical genetic growth profiling, strain panel (AID 1159580);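 also: tested at 20 µM; growth read once vehicle control cultures reached saturation at 30 °C; 1 = growth at the plate median or of vehicle wells; lower values mean less growth of the strain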
Conditions: S. cerevisiae deletion strains, growth OD

Measured: normalized growth

Oc1ccc2c(c1)OCC1c3cc4c(cc3OC21)OCO4 (stereo not drawn)
inactive: locus YBR021W, strain FUR4, stronger effect = lower value 0.862 | locus YBR229C, strain ROT2, stronger effect = lower value 0.957 | locus YCL029C, strain bik1, stronger effect = lower value 0.946 | locus YDL035C, strain GPR1, stronger effect = lower value 0.981 | locus YDL074C, strain BRE1, stronger effect = lower value 1.03 | locus YDL101C, strain DUN1, stronger effect = lower value 0.987 | locus YDL134C, strain PPH21, stronger effect = lower value 1.02 | locus YDL185W, strain tfp1, stronger effect = lower value 0.964 | locus YDL192W, strain arf1, stronger effect = lower value 0.944 | locus YDR101C, strain arx1, stronger effect = lower value 0.942 | locus YDR150W, strain NUM1, stronger effect = lower value 1 | locus YDR162C, strain NBP2, stronger effect = lower value 0.993 | locus YDR318W, strain mcm21, stronger effect = lower value 0.962 | locus YDR388W, stronger effect = lower value 0.966 | locus YDR502C, strain sam2, stronger effect = lower value 0.961 | locus YEL061C, strain CIN8, stronger effect = lower value 0.99 | locus YER110C, stronger effect = lower value 0.954 | locus YER155C, strain BEM2, stronger effect = lower value 1 | locus YER167W, strain BCK2, stronger effect = lower value 1 | locus YGL078C, strain dbp3, stronger effect = lower value 0.992 | locus YGL086W, strain mad1, stronger effect = lower value 0.957 | locus YGL248W, strain PDE1, stronger effect = lower value 1 | locus YGR135W, strain pre9, stronger effect = lower value 0.993 | locus YGR252W, strain gcn5, stronger effect = lower value 0.902 | locus YHR079C, strain IRE1 (second series), stronger effect = lower value 0.995 | locus YHR094C, strain hxt1, stronger effect = lower value 0.982 | locus YHR129C, strain ARP1, stronger effect = lower value 1.02 | locus YHR200W, strain rpn10, stronger effect = lower value 0.972 | locus YIL066C, strain RNR3, stronger effect = lower value 0.999 | locus YIL073C, strain SPO22, stronger effect = lower value 1.03 | locus YIL125W, strain kgd1, stronger effect = lower value 0.968 | locus YIR030C, strain dcg1, stronger effect = lower value 0.971 | locus YJL095W, strain BCK1, stronger effect = lower value 0.929 | locus YJL134W, strain LCB3, stronger effect = lower value 0.992 | locus YJL168C, strain set2, stronger effect = lower value 0.996 | locus YJL187C, strain SWE1 (second series), stronger effect = lower value 0.966 | locus YJR075W, strain HOC1, stronger effect = lower value 0.999 | locus YKL009W, strain mrt4, stronger effect = lower value 0.987 | locus YKL068W, stronger effect = lower value 1 | locus YKL085W, strain MDH1 (second series), stronger effect = lower value 1.02 | locus YKL085W, strain MDH1, stronger effect = lower value 1.02 | locus YKL190W, strain CNB1, stronger effect = lower value 1.01 | locus YLR039C, strain RIC1, stronger effect = lower value 0.982 | locus YLR058C, strain SHM2, stronger effect = lower value 0.962 | locus YLR102C, strain apc9, stronger effect = lower value 0.984 | locus YLR268W, strain sec22, stronger effect = lower value 0.906 | locus YLR371W, strain rom2, stronger effect = lower value 0.973 | locus YML016C, strain PPZ1, stronger effect = lower value 0.983 | locus YML032C, strain rad52, stronger effect = lower value 0.956 | locus YML124C, strain tub3, stronger effect = lower value 0.995 | locus YMR078C, strain ctf18, stronger effect = lower value 1 | locus YMR223W, strain ubp8, stronger effect = lower value 0.983 | locus YMR307W, strain GAS1, stronger effect = lower value 1.04 | locus YNL067W, strain RPL9B, stronger effect = lower value 1.01 | locus YNL128W, strain TEP1, stronger effect = lower value 1.01 | locus YNL233W, strain BNI4, stronger effect = lower value 1.05 | locus YNL250W, strain rad50, stronger effect = lower value 1 | locus YNL271C, strain bni1, stronger effect = lower value 0.974 | locus YNL298W, strain CLA4, stronger effect = lower value 0.939 | locus YNL307C, strain MCK1, stronger effect = lower value 0.95 | locus YNR052C, strain pop2, stronger effect = lower value 0.994 | locus YOL012C, strain htz1 1.23 | locus YOL147C, strain pex11, stronger effect = lower value 0.967 | locus YOR061W, strain CKA2, stronger effect = lower value 0.988 | locus YOR069W, strain VPS5, stronger effect = lower value 1.01 | locus YOR136W, strain idh2, stronger effect = lower value 0.982 | locus YOR144C, strain elg1, stronger effect = lower value 0.986 | locus YOR316C, strain cot1, stronger effect = lower value 0.985 | locus YPL055C, strain LGE1, stronger effect = lower value 0.963 | locus YPL241C, strain CIN2, stronger effect = lower value 1.01 | locus YPR119W, strain clb2, stronger effect = lower value 1.02 | locus YPR141C, strain kar3, stronger effect = lower value 1.01 | locus YPR167C, strain met16, stronger effect = lower value 1.01 | strain wtn01, stronger effect = lower value 0.943
active: locus YKR001C, strain vps1, stronger effect = lower value 0.863 | locus YLR418C, strain cdc73, stronger effect = lower value 0.781 | locus YOR184W, strain ser1, stronger effect = lower value 0.826 | locus YPR163C, strain tif3, stronger effect = lower value 0.906
